The first experiment addresses PUM1 PUF domain R4-RHV (Homo sapiens, UniProt Q14671 828-1176, N971R;Q975V). The experiment can be described thus: yeast three-hybrid, YBZ-1, SC-Leu-His + 0.5 mM 3-AT, 4 days. Conditions: tags: N-Gal4 AD-HA kept; label: inside an RPR1-promoter hybrid RNA with tandem MS2 sites; ssRNA. Put shortly:
(§1)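 Pumilio-1 PUF domain libraries, randomized (NNK) at the three base-contacting residues of each repeat, were co-expressed with matching RNA elements from a centromeric plasmid in strain YBZ-1 (LexA–MS2 coat fusion, HIS3 reporter). Transformants were plated on SC-Leu (input) and SC-Leu-His + 0.5 mM 3-AT (selection) for four days, and repeat regions were PCR-amplified and Illumina-sequenced. The interaction score is the log2 change in variant frequency from input to selection, with pseudocount 1 where absent.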
As to “GGCUAGAACUAGUGGAUCCCCCGGCGCCCGGCGGCUCGAGCCCGGGUAAGUGUAUAUAGUCUGCAUGCCGCCGGGCGCCAUGCCUGCAGGUCGACUCUAGAAAACAUG”, the binding signal was 4.8 log2 enrichment (interaction score).
As to “GGCUAGAACUAGUGGAUCCCCCGGCGCCCGGCGGCUCGAGCCCGGGUAAGUGUAAAUAGUCUGCAUGCCGCCGGGCGCCAUGCCUGCAGGUCGACUCUAGAAAACAUG”, the binding signal is 2.5 log2 enrichment (interaction score).
Still for that read-out and setting: next, “GGCUAGAACUAGUGGAUCCCCCGGCGCCCGGCGGCUCGAGCCCGGGUAAGUGUACAUAGUCUGCAUGCCGCCGGGCGCCAUGCCUGCAGGUCGACUCUAGAAAACAUG”: 2.18 log2 enrichment (interaction score).

The next experiment addresses PUM1 PUF domain R4-FGS (Homo sapiens, UniProt Q14671 828-1176, N971F;H972G;Q975S). The experiment is described as above. The note with it: tags: N-Gal4 AD-HA kept; label: inside an RPR1-promoter hybrid RNA with tandem MS2 sites; ssRNA. Put shortly: as §1
As for “GGCUAGAACUAGUGGAUCCCCCGGCGCCCGGCGGCUCGAGCCCGGGUAAGUGUAUAUAGUCUGCAUGCCGCCGGGCGCCAUGCCUGCAGGUCGACUCUAGAAAACAUG”, the binding signal is 2.78 log2 enrichment (interaction score).
Still for that read-out and setting: next, “GGCUAGAACUAGUGGAUCCCCCGGCGCCCGGCGGCUCGAGCCCGGGUAAGUGUAAAUAGUCUGCAUGCCGCCGGGCGCCAUGCCUGCAGGUCGACUCUAGAAAACAUG”: 0.95 log2 enrichment (interaction score); “GGCUAGAACUAGUGGAUCCCCCGGCGCCCGGCGGCUCGAGCCCGGGUAAGUGUACAUAGUCUGCAUGCCGCCGGGCGCCAUGCCUGCAGGUCGACUCUAGAAAACAUG”: 2.32 log2 enrichment (interaction score).

These data come from PMC8384837, “Expanding the binding specificity for RNA recognition by a PUF domain”.
